Measured values reported in PubChem BioAssay (Tox21).
Unmarked numbers belong to inactive results. Inconclusive results are not listed. Calls of active or inactive are those of the source. Calls come from the whole dose curve.

Each molecule was assayed against Acetylcholinesterase (Homo sapiens) (UniProt P22303) (assay: Acetylcholinesterase (AChE) small molecule antagonists: colormetric cell-based qHTS assay (AID 1347395; note: nearly all actives have a fitted effect of over 30% in size)). Conditions: SH-SY5Y cells AChE activity, colorimetric (Ellman); series mostly up to 115 µM; activity, negative = inhibition: at the top concentration.
Acetylcholinesterase (Homo sapiens), sequence (P22303 whole entry, looked up): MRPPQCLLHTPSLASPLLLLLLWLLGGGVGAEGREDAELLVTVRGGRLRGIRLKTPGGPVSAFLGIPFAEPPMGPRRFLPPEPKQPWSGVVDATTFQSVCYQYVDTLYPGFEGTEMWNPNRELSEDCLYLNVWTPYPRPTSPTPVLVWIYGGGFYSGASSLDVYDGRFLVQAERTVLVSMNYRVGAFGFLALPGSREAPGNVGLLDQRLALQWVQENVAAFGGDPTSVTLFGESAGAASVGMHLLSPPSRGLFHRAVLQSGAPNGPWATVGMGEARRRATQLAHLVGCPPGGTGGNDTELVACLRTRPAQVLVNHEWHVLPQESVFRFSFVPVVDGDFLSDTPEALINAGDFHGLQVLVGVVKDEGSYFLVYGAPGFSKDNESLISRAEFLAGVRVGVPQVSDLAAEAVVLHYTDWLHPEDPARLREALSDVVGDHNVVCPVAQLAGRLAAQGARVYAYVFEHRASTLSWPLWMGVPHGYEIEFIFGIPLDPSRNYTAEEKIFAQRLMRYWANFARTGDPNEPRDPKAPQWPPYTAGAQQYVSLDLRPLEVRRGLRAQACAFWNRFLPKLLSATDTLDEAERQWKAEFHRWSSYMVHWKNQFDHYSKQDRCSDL
Summary of the method: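 Homogeneous whole-cell format. SH-SY5Y cells seeded overnight, dosed with compound (30 min, 37 C, 5% CO2), then given DTNB/acetylthiocholine cocktail for 90 min at 37 C; colorimetric signal.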
% is set by controls: 0 for no effect and ±100 for the full control effect.

Row | Compound | activity, negative = inhibition | Potency
1 | O=C(CCCN1CCC(O)(c2ccc(Br)cc2)CC1)c1ccc(F)cc1 | -2.4% [at 52.9 µM] | –
2 | Cc1ccccc1Br | 2.27% | –
3 | CCCCN(CCC(=O)OCC)C(C)=O | 2.79% | –
4 | CCCCCCCCCCCC[N+](C)(C)CC(=O)[O-] | 2.1% | –
5 | CCc1nnc(NS(=O)(=O)c2ccc(N)cc2)s1 | 3.71% [at 52.9 µM] | –
6 | CCN(Cc1ccccc1)c1ccccc1 | 0.818% | –
7 | CC[C@H](C)[C@@H](C(=O)O)n1sc2ccccc2c1=O | -0.414% | –
8 | CC12CCC(C1)C(C)(C)C2O (stereo unspecified) | -0.0003% | –
9 | CC(=O)C(=O)CC(C)C | -0.291% | –
10 | OC[C@H]1O[C@H](O[C@]2(CCl)O[C@H](CCl)[C@@H](O)[C@@H]2O)[C@H](O)[C@@H](O)[C@H]1Cl | – | inactive
11 | CO[C@@H]1[C@H](OC(=O)/C=C/C=C/C=C/C=C/C(=O)O)CC[C@]2(CO2)[C@H]1[C@@]1(C)O[C@@H]1CC=C(C)C | 5.14% | –
12 | Clc1cccc(C(c2ccc3nc[nH]c3c2)n2ccnc2)c1 (stereo unspecified) | -5.33% [at 52.9 µM] | –
13 | NC(=O)c1ncn([C@@H]2O[C@H](CO)[C@@H](O)[C@H]2O)n1 | – | inactive
14 | O=c1[nH]cnc2c1ncn2[C@H]1CC[C@@H](CO)O1 | – | inactive
15 | C[C@@H]1CN(c2c(F)c(N)c3c(=O)c(C(=O)O)cn(C4CC4)c3c2F)C[C@H](C)N1 | 1.94% [at 23.6 µM] | –
16 | CCOCOCC | 0.873% | –

Each molecule was assayed against Acetylcholinesterase (Homo sapiens) (UniProt P22303) (assay: Acetylcholinesterase (AChE) small molecule antagonists: enzyme-based qHTS assay (AID 1347397; note: nearly all actives have a fitted effect of over 55% in size)). Conditions: Potency: AChE enzyme activity inhibition; outcome: AChE enzyme activity inhibition; series mostly up to 115 µM; activity change, negative = inhibition: at the top concentration.
Summary of the method: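 Colorimetric DTNB readout of acetylthiocholine hydrolysis, 10 min at room temperature, after 30 min room-temperature exposure of 50 mU/mL recombinant human enzyme to compound; DMSO vehicle control.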

Row | Compound | activity change, negative = inhibition | Potency
17 | CCCCC(CC)COCCC#N (stereo unspecified) | -0.0031% | –
18 | CC(=O)OCCC1CCCCC1 | -0.695% | –
19 | CCN(CC)C(=O)C1CN2CCc3cc(OC)c(OC)cc3C2CC1OC(C)=O (stereo unspecified) | -1.11% [at 53 µM] | –
20 | CC(C)c1ccc2sc3ccccc3c(=O)c2c1 | 1.21% | –
21 | CC(C)c1cccc(O)c1 | 0.258% | –
22 | c1ccc2c(c1)ccc1ccccc12 | – | inactive
23 | COC(=O)c1ccccc1C | 0.0008% | –
24 | CN(C)CCCOC1(Cc2ccccc2)CCCCCC1 | 0.4% [at 53 µM] | –
25 | CC1(C)[C@@H]2CC[C@@]1(C)C(=O)C2 | – | inactive
26 | O=C(Cl)c1ccccc1[N+](=O)[O-] | -0.153% | –
27 | O=C(O)CCC(=O)C(=O)O | -0.172% | –
28 | O=C(OCC1CCC2OC2C1)C1CCC2OC2C1 (stereo unspecified) | – | inactive
29 | CCOc1cc(NC(C)=O)ccc1C(=O)OC | 1.22% [at 53 µM] | –
30 | C1N2CN3CN1CN(C2)C3 | – | inactive
31 | CCCCCCCCCCCCO | – | inactive
32 | CCCCOCCOCCOCCCC | -0.0383% | –
33 | CN(C)Cc1ccccc1O | 0.839% | –
34 | OC[C@H]1O[C@@H]2O[C@H]3[C@H](O)[C@@H](O)[C@@H](O[C@H]4[C@H](O)[C@@H](O)[C@@H](O[C@H]5[C@H](O)[C@@H](O)[C@@H](O[C@H]6[C@H](O)[C@@H](O)[C@@H](O[C@H]7[C@H](O)[C@@H](O)[C@@H](O[C@H]1[C@H](O)[C@H]2O)O[C@@H]7CO)O[C@@H]6CO)O[C@@H]5CO)O[C@@H]4CO)O[C@@H]3CO | – | inactive
35 | CC(=O)OCc1ccccc1 | – | inactive
36 | CC12CCCC=C1C(=O)OC2=O (stereo unspecified) | 0.0657% | –

Row | Compound | activity change, negative = inhibition | Potency
37 | NCCOCCN | -0.0378% | –
38 | C=CCc1ccc(OC)c(OC)c1 | – | inactive
39 | C=CCSSCCC | 1.36% | –
40 | C=CCCCCCCCCC(=O)OCC | 0.0941% | –
41 | O=C(CCCN1CCC(O)(c2ccc(Br)cc2)CC1)c1ccc(F)cc1 | -0.831% [at 53 µM] | –
42 | Cc1ccccc1Br | -2.04% | –
43 | CCCCN(CCC(=O)OCC)C(C)=O | 1.27% | –
44 | CCCCCCCCCCCC[N+](C)(C)CC(=O)[O-] | -0.774% | –
45 | CCc1nnc(NS(=O)(=O)c2ccc(N)cc2)s1 | 0.491% [at 53 µM] | –
46 | CCN(Cc1ccccc1)c1ccccc1 | -0.385% | –
47 | CC[C@H](C)[C@@H](C(=O)O)n1sc2ccccc2c1=O | -3.1% | –
48 | CC12CCC(C1)C(C)(C)C2O (stereo unspecified) | -0.824% | –
49 | CC(=O)C(=O)CC(C)C | 0.543% | –
50 | OC[C@H]1O[C@H](O[C@]2(CCl)O[C@H](CCl)[C@@H](O)[C@@H]2O)[C@H](O)[C@@H](O)[C@H]1Cl | – | inactive
51 | CO[C@@H]1[C@H](OC(=O)/C=C/C=C/C=C/C=C/C(=O)O)CC[C@]2(CO2)[C@H]1[C@@]1(C)O[C@@H]1CC=C(C)C | 2.76% | –
52 | Clc1cccc(C(c2ccc3nc[nH]c3c2)n2ccnc2)c1 (stereo unspecified) | -0.81% [at 53 µM] | –
53 | NC(=O)c1ncn([C@@H]2O[C@H](CO)[C@@H](O)[C@H]2O)n1 | – | inactive
54 | O=c1[nH]cnc2c1ncn2[C@H]1CC[C@@H](CO)O1 | – | inactive
55 | C[C@@H]1CN(c2c(F)c(N)c3c(=O)c(C(=O)O)cn(C4CC4)c3c2F)C[C@H](C)N1 | -2.1% [at 23.6 µM] | –
56 | CCOCOCC | -0.0725% | –
